# In PubChem BioAssay AID686997 (Broad Institute, 2013):
# Entries with a potency or affinity are not part of this list. A number with no mark means an inactive call.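 How the source made its calls: active means compound lowering the viability signal whose fitted half-maximal dose is at most twice its top tested dose; inconclusive means flat curve with 30 to 70% inhibition, or poor fit; inactive means the rest.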
# Experiment: PubChem AID 686997
# Conditions: C. neoformans growth, alamar blue, 72 h (sorbitol counter-screen); series mostly up to 35 µM; activity change, negative = inhibition: at the top concentration
row,Structure (SMILES),"activity change, negative = inhibition"
1,O=C(NC(=S)Nc1ccccc1N1CCOCC1)c1cccc([N+](=O)[O-])c1,5.09%
2,COc1ccc(CNC(=S)NCc2ccc(OC(C)C)cc2)cc1,1.25%
3,COc1ccccc1NC(=S)NCc1ccccc1Cl,7.46%
4,COc1ccc(NC(=S)NCc2ccc(Cl)cc2)c(OC)c1,8.07%
5,O=C(NC(=S)Nc1ccc(Br)cc1)C1CCC1,1.92%
6,O=C(NC(=S)NCC1COc2ccccc2O1)c1ccc(Cl)cc1 (stereo not drawn),16.9% [at 46 µM]
7,Cc1cc(C(=O)NC(=S)Nc2ccccc2N2CCOCC2)ccc1[N+](=O)[O-],3.41%
8,CCCCN1C(=S)NC[C@@H]1Cc1ccccc1,2.5%
9,O=C(NCCN1CCCCC1)[C@H]1N[C@H]2c3ccc(-c4ccncc4)c(=O)n3C[C@H]2[C@@H]1CO,13.6%
10,CCc1nc(N2CCCCC2C)c2oc3ccccc3c2n1 (stereo not drawn),9.52%
11,COC(=O)C1=C(C)N(Cc2ccccc2)C(=S)N[C@H]1c1cccc(F)c1,-1.98%
12,Fc1ccccc1NC(=S)NN(Cc1ccccc1)c1ccccc1,-2.68%
13,CCc1ccc(C(C)NC(=S)NCc2ccc(F)cc2)cc1 (stereo not drawn),4.02%
14,CC(C)CC1(C)N=C(c2ccccc2)C(=S)N1 (stereo not drawn),8.07%
15,O=C(NC(=S)Nc1ccccc1N1CCCC1)c1ccccc1[N+](=O)[O-],3.81%
16,COc1ccccc1NC(=S)NCc1ccc(Cl)cc1,1.84%
17,Cc1ccc(C(=O)NC(=S)Nc2ccc(N3CCOCC3)cc2)cc1,9.23%

row,Structure (SMILES),"activity change, negative = inhibition"
1,CCCCNC(=S)N/N=C/c1ccc(C#N)cc1,-5.24%
2,O=C(NC(=S)Nc1ccccc1N1CCCC1)c1ccc([N+](=O)[O-])cc1,-3.51%
3,CO[C@H]1CN(C)C(=O)c2cc(NC(=O)C3CC3)ccc2OC[C@@H](C)N(Cc2cncnc2)C[C@H]1C,8.68%
4,Fc1ccccc1NC(=S)NCCc1cccc(Cl)c1,-1.31%
5,S=C(NCCCc1ccccc1)Nc1ccccc1,10.1%
6,COc1ccccc1CNC(=S)NCc1ccc(Cl)cc1,-4.87%
7,CCc1ccc(C(=O)NC(=S)NCc2cccnc2)cc1,7.29%
8,S=C(NCc1ccccc1)NCC1COc2ccccc2O1 (stereo not drawn),-4.42%
9,Cc1ccc(C)c(NC(=O)C2(C)CCCN2C(=O)C(C)C)c1 (stereo not drawn),13.8% [at 56 µM]
10,COc1cccc(NC(=S)NC(=O)Cc2ccc(Cl)cc2)c1,7.7%
11,CCOC(=O)NC(=S)Nc1ccc(C(C)(C)C)cc1,-8.87%
12,O=C(NC(=S)Nc1cccc(F)c1)c1cccc([N+](=O)[O-])c1,7.08%
13,COC(=O)C1=C(C)N(CC(C)C)C(=S)NC1c1cccc(F)c1 (stereo not drawn),4.94% [at 42 µM]
14,O=C(Cc1ccccc1)N[C@H]1C=C[C@@H](CC(=O)N2CCOCC2)O[C@@H]1CO,15.1%
15,COC(=O)C1=C(C)N(Cc2ccc(F)cc2)C(=S)NC1c1ccc(F)cc1 (stereo not drawn),17.6% [at 16 µM]
16,O=C(NC(=S)Nc1cc(Cl)ccc1N1CCOCC1)c1ccccc1[N+](=O)[O-],9.06%
